± gives the standard deviation of the averaged measurements. The full ranking holds about 25,000 sequences; the median of “ln(normalized median fluorescence intensity)” is about 8.6, and the highest 2% start at about 10. Many of the other results were omitted from the sample, so the highest values are more common in it than they were.
Test system: PfAP2-EXP AP2 domain (GST-tagged)
Assay: gcPBM binding intensity (ln(normalized median fluorescence intensity)); higher = stronger DNA binding
In short: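 An Agilent 4 × 180k array of primer-extended double-stranded 36-bp intergenic genomic probes, with negative controls, was incubated for 1 h with GST-tagged P. falciparum DNA-binding domains expressed in E. coli. Alexa488 anti-GST antibody detected bound protein, scanned at 488 nm. Binding intensity is the highest Masliner-normalised natural-log median intensity across replicate spots of either probe orientation.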

| Sequence | gcPBM binding intensity (ln) |
| --- | --- |
| TTTTGAAGCTTTAAAACATATATATATATATATATA [CACACA_negctrl_site184] | 10.3 ± 0.4 |
| TATTATATTCTGCTTACACACATATATATATATATA [CACACA_site3060] | 10.3 ± 0.38 |
| AACTTACTCTTTACAAGTACGTAAAAGAAATAGAAA [XGTACX_site1782] | 8.51 ± 0.41 |
| TTTTTCAGAAAAGAAACACACATATAAATATTTATA [CACACA_site7170] | 8.47 ± 0.46 |
| TATAGGTATATATTATGTACTTATAATTATATAGAT [XGTACX_site1912] | 8.52 ± 0.35 |
| ATTGTGGATATTCTTACACACAAATTTATATATAAA [CACACA_site2601] | 8.37 ± 0.49 |
| TATTATAAATAAATAGAAAAAAAAATGATAAATGGA [CACACA_negctrl_site865] | 8.62 ± 0.42 |
| AAACCTTTAGAAAATCGTACAAAACATAACCACCTA [XGTACX_site1098] | 8.81 ± 0.61 |
| TATATATATACTTAATGTACATATATATATATATAT [XGTACX_site3102] | 10.3 ± 0.2 |
| TATAAGAGAAGAAGAAAAAAAAGGTTTCTATAGAAA [XGTACX_negctrl_site421] | 8.76 ± 0.52 |
| AGAAGGATATTATGAAGTACACATATTGTATATGGT [XGTACX_site7503] | 8.47 ± 0.35 |
| ACAGCTCTAGGACATGCATGTTATATAGAAAAAGAG [TGCATGCA_site703] | 9.59 ± 0.32 |
| TATATATATATATATACACACACACCCACCAAAGCG [CACACA_site7904] | 10.3 ± 0.26 |
| TTTTTTTTTCGCTTTTGTACACATTTTATAGAACAG [XGTACX_site2416] | 8.87 ± 0.46 |
| ATTTATATTTTATATACACACATGAACTTATATGGA [CACACA_site3167] | 8.37 ± 0.41 |
| TTTTTTTTTTTGAGGAGGACACAAAAATATGCTACC [XGTACX_site756] | 8.53 ± 0.26 |
| AAAAAAAAAAAAAAAGTGCACTGAAAATATATTGAA [GTGCAC_site9395] | 9.04 ± 0.2 |
| GCATAAATTATCATAACATAAATATAAAAATATAAT [GTGCAC_negctrl_site55] | 8.36 ± 0.37 |
| TCTCTAACTTTTAATACACACAAATAAATAAATAAA [CACACA_site6245] | 8.47 ± 0.35 |
| TATTATTTTTTAAATTGTACAATAAATTATAAAAGG [XGTACX_site1162] | 8.41 ± 0.39 |
| ATATTTGCCCAAGATAGTACATATATATATATATAT [XGTACX_site7756] | 10.2 ± 0.24 |
| ATATATATATATATGTGTACATATTTTTTTGAAGTG [XGTACX_site248] | 10.1 ± 0.29 |
| CGAACAAACAAATAAACACACAAAAAAAGATATATA [CACACA_site6944] | 8.72 ± 0.57 |
| TATATTGCCCTTCACACACACACATATATATATATA [CACACA_site2492] | 10.2 ± 0.28 |
| TCTTAAGGAAAAGAGTGTACAGAAATTTTTATTAAC [XGTACX_site6139] | 8.67 ± 0.48 |

| Sequence | gcPBM binding intensity (ln) |
| --- | --- |
| TTATAATAAATATATAAAAAAAAAAAAAAAAAAAAA [CACACA_negctrl_site1639] | 7.97 ± 0.23 |
| AAAAGTCTTCAAATTTGTACATATATATATATATAT [XGTACX_site3404] | 10.29 ± 0.092 |
| ATATTATATAATAATGCATGCACCTTATTTTCATTT [TGCATGCA_site405] | 10.2 ± 0.44 |
| TATATATATATATATTGTACATTTTTTTTTTTTTTT [XGTACX_site7891] | 10.1 ± 0.23 |
| AAAAAAAAAAAAAAATATAAATATATATATATATAT [GTGCAC_negctrl_site28] | 10 ± 0.28 |
| TAAAAAGGAAAACACACACACACATATATATATATA [CACACA_site3588] | 10.2 ± 0.16 |
| AGTATACACAGACACACACACACATATATATATATA [CACACA_site8510] | 10.2 ± 0.23 |
| TATAAGAATAAAAAGGGTACATAAAATAATAATATA [XGTACX_site2355] | 8.82 ± 0.38 |
| TTGGATAAAAAATATGTACACACATATAGATATCTA [CACACA_site8862] | 8.48 ± 0.31 |
| TATATATATATATGTTGTACATATTTAAATGTTTAT [XGTACX_site5437] | 10.2 ± 0.2 |
| TTTCTTCATTTTTTCACACATAAGAAAATATAATCA [CACACA_site4275] | 8.46 ± 0.46 |
| TAAAATTTAAGTTATACACACTTAAGTAACATCATC [CACACA_site6395] | 8.72 ± 0.37 |
| GATATAAACGTATATGTACATATATATATATATATA [GTGCAC_negctrl_site186] | 10.2 ± 0.41 |
| CATTTCTATATAAGCACACACGTGGAATTTTTTTTT [CACACA_site5537] | 8.7 ± 0.26 |
| TATAATATATACAAATGTACATATATATATATATAT [XGTACX_site4559] | 10.2 ± 0.42 |
| TTCAAAAGATATATCGTGCACATATATATGATGAAA | 9.35 ± 0.62 |
| AGAAATAAGAAATATACACACATATAAATATAAATA [CACACA_site7342] | 8.52 ± 0.55 |
| TATAAACACCCATATAAACACACATATAAACCAACA [CACACA_site8790] | 8.73 ± 0.43 |
| CACAAGAAAGTTCACACACACACATATATATATATA [CACACA_site6009] | 10.2 ± 0.18 |
| ATATATATATATATATGTACATAGAGAAGTATCTTT [XGTACX_site4737] | 10.4 ± 0.17 |
| ATAAATAAATAAAAGCGTACATATATATAAAATATA [XGTACX_site8107] | 8.63 ± 0.27 |
| TAATTTCTTATGTATTGTACATATAATATATGATAT [XGTACX_site4898] | 8.52 ± 0.41 |
| TCAAAAATTTATATAGTGCAATATATATATAATGTA | 8.31 ± 0.42 |
| TACATAAATTTTAATACATGCAAATAAAATATATAA [TGCATGCA_site131] | 8.88 ± 0.4 |

Source: the supplement of paper PMC11417369
